Reference: article PMC4336329 (PLoS ONE, 2015)
Among all 310,000 compounds or so, about 14,000 (4.5%) showed an effect of 50% or more. Effects have a minus sign here. This is one part of a sample in which strong results are shown more often than they occur.

Molecular target: human ether-à-go-go-related gene (hERG) potassium channel (human, UniProt Q12809)
Assay: primary screen, population patch clamp on CHO cells stably expressing hERG; higher = less effect of the substance
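Note: peak tail current of the secondary pulse compared with the same well before compound.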

human ether-à-go-go-related gene (hERG) potassium channel, sequence (Q12809 whole entry, looked up): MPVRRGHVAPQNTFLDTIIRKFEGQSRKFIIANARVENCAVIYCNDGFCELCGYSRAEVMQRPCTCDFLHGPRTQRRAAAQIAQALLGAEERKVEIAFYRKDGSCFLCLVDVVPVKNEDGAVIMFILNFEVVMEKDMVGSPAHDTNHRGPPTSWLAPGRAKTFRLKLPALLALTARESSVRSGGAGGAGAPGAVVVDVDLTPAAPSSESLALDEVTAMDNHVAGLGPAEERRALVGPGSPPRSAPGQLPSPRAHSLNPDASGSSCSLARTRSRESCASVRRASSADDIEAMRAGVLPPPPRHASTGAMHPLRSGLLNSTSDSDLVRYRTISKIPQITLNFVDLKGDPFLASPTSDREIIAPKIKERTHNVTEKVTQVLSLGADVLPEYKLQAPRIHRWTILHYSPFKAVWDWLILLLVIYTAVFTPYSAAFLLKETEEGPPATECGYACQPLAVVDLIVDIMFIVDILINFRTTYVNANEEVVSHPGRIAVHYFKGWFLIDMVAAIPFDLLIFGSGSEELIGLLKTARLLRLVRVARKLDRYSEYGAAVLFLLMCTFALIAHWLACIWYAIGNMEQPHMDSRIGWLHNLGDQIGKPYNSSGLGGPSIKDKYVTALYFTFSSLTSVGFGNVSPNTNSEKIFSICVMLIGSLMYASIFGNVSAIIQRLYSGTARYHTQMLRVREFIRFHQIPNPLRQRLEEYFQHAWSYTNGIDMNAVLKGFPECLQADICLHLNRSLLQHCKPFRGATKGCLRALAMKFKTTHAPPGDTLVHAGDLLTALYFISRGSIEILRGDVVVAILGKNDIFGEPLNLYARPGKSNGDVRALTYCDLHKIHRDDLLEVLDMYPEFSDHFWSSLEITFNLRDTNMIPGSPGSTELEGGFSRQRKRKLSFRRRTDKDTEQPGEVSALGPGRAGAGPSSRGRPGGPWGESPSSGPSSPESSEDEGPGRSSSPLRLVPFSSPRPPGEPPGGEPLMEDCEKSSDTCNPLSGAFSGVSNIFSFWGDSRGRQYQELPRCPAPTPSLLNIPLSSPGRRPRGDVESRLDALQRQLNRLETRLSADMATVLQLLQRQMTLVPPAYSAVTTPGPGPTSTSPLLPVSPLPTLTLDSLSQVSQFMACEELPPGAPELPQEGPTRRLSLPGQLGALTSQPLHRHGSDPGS

| SMILES | hERG current change (%, negative = inhibition) at 10uM [%] |
| --- | --- |
| O=C1CN(C(=O)/C=C/c2ccc(Cl)cc2)c2ccccc2N1 | -75.2 |
| COc1ccc(C)cc1NC(=O)c1ccc2c(=O)n3c(nc2c1)CCCCC3 | -42.5 |
| Cc1cc2oc(=O)cc(CN3CCN(Cc4ccccc4)CC3)c2cc1Cl | -22.8 |
| O=C(CNC(=O)c1ccccc1)OCCCOC(=O)CNC(=O)c1ccccc1 | 11.8 |
| O=C(Nc1cccnc1Cl)c1cc([N+](=O)[O-])ccc1Cl | 9.09 |
| COCCN(Cc1cn(C)nc1-c1ccccc1F)C(C)C | 15.5 |
| CC(=O)NCCC(=O)Nc1nc(-c2ccccc2Cl)cs1 | -9.76 |
| Cc1cc(NC(=O)c2cc(CC(C)C)on2)no1 | 7.66 |
| COc1cccc(CNC(=O)C2CCN(Cc3cnn(-c4ccccc4)c3-n3cccc3)CC2)c1 | -71.3 |
| COc1ccc(C2=NNC(c3ccco3)=Nc3ccc(F)cc32)cc1 | -10.8 |
| Cn1c(=O)c2c(-c3ccccc3)n(CCCN3CCOCC3)cc2n(C)c1=O | 16.1 |
| COc1ccc(-c2cc(NCc3ccccn3)n3ncnc3n2)cc1 | -23.5 |
| Cc1c(C(=O)N2CCCC2)nnn1-c1nonc1N | 8.67 |
| Cc1ccc(NC(=O)CN2CCN(Cc3ccccc3)CC2)cc1Cl | -46 |
| Cn1c(CCN2CCCCC2)nc2cc([N+](=O)[O-])ccc21 | -70.2 |
| CC(C)CCN1CCN(Cc2ccc(C#CCCO)cc2)CC1CCO (stereo not shown) | -6.37 |
| O=C(CSc1n[nH]c(=O)n1C1CC1)c1c[nH]c2ccccc12 | 9.29 |
| CCCCc1nc2c(C)c(N)cnc2n1Cc1cccc([N+](=O)[O-])c1 | -44.1 |
| CCn1c(CCNC(=O)c2cccs2)nnc1SCC(=O)Nc1cccc(Cl)c1 | -64.5 |
| Cc1cc(C)n(-c2nc(SCC(=O)N3CCCC3)c3c4c(sc3n2)CCCC4)n1 | -9.29 |

| SMILES | hERG current change (%, negative = inhibition) at 10uM [%] |
| --- | --- |
| COc1c2ccoc2c(OC)c2oc(=O)ccc12 | -5.65 |
| CCN(CC(=O)NC1CC1)S(=O)(=O)c1ccccc1 | 10 |
| O=C(CN1C(=O)NC2(CCCC2)C1=O)N1CCN(C(=O)c2ccco2)CC1 | 4.41 |
| Cc1cc2c(C)nc(N/N=C/c3ccccc3)nc2o1 | -27.6 |
| O=C(C[n+]1cc(-c2ccccc2)n2c1CCC2)c1cccs1.[Br-] | -3.31 |
| CCCc1nc(SCC(N)=O)[nH]c(=O)c1CC | 7.34 |
| O=C(Nc1cccc(Cl)c1N1CCOCC1)c1cccs1 | -23.5 |
| COCCCNC(=O)c1cc2c(=O)n3cccc(C)c3nc2n(C(C)C)c1=N | -65.5 |
| CCOC(=O)CC(NC(=O)c1cc2ccccc2oc1=O)c1cccc([N+](=O)[O-])c1 (stereo not shown) | -58.5 |
| CCCCNC(=O)Nc1nnc(SCC(=O)OCC)s1 | -91.2 |
| O=C(CNC(=O)/C(=C/c1ccccc1)NC(=O)c1ccc(Br)cc1)OCc1ccccc1 | -64 |
| CC(=O)Nc1ccc(CN(C)CC2CCCN(CCc3cccc(C(F)(F)F)c3)C2)cc1 (stereo not shown) | -68.4 |
| N#C/C(=C/Nc1ccccc1)c1ccsc1 | 7.85 |
| COc1cc2c3c(c1OC)C1(C=CC(=O)C=C1)CC3N(C(=O)c1ccccc1)CC2 (stereo not shown) | -18.6 |
| Cc1cc(C)n(CC(C)NC(=O)c2cc(COc3c(F)cccc3F)on2)n1 (stereo not shown) | 1.49 |
| CCN(CC)C(=O)Oc1nnc(SC(C)C)n1-c1ccc(Cl)cc1 | -4.75 |
| Cc1cc(C)nc(Nc2n[nH]c(C)n2)n1 | 16.4 |
| COc1ccc(C2(O)CCN(CC(=O)Nc3nc(-c4ccccc4)cs3)CC2)cc1 | -10.1 |
| O=C(NC1CCCCC1)C1CCCN(S(=O)(=O)c2cccs2)C1 (stereo not shown) | 11.3 |
| Nc1nc(SCC(=O)NCCCO)nc2sc3c(c12)CCC3 | -3.17 |

| SMILES | hERG current change (%, negative = inhibition) at 10uM [%] |
| --- | --- |
| CC(C)OCC1CO1 (stereo not shown) | 6.9 |
| Cc1cc(CNC(=O)c2cccc(OC3CCN(S(=O)(=O)N(C)C)CC3)c2)on1 | 0.225 |
| CCCCNC(=O)c1sc2nc(C)cc(COC)c2c1-n1cccc1 | -10.7 |
| CCOC(=O)Nc1ccc2c(c1)nc(CN1CCCCC1)n2C | -7.84 |
| CC(=O)c1ccc(OCC(=O)Nc2ccccc2N2CCCC2)cc1 | -2.74 |
| Cc1ccccc1C(=O)NC(=S)Nc1ccccc1[N+](=O)[O-] | 18.1 |
| C=CCn1c(O)c(C(C)=NC2CC2)c(=O)[nH]c1=O | 9.27 |
| CCC1C2CC3C4N(C)c5ccccc5C45CC(C2C5O)N3[C@@H]1O (stereo partly shown) | -28.5 |
| CCSC(=O)NC12CC3CC(CC(C3)C1)C2 | 6.27 |
| CSc1ccc(/C=C/C(=O)NC23CC4CC(CC(C4)C2)C3)cc1 | 14.6 |
| Cc1cccc(NC(=O)CNC(=O)CN2CCN(C)CC2)c1C | 7.6 |
| O=C(OCc1c(F)cccc1Cl)c1cnc2ccccc2n1 | 17.6 |
| N#Cc1cncc(-c2ccc3c(c2)OCCOCCOCCOCCOCCO3)n1 | -86.9 |
| N#Cc1ccc(-c2csc(-c3ccno3)n2)cc1 | -14.6 |
| C#CCSc1nc(-c2ccccc2)cc(C(F)(F)F)c1C#N | 7.12 |
| COc1ccc(NC2c3ccccc3C(=O)N2Cc2ccc3c(c2)OCO3)cc1 (stereo not shown) | -17.7 |
| Cc1cccc2c(=O)oc(-c3ccccc3Cl)nc12 | 14.2 |
| CC1CCN(CCCn2c(SCC(=O)NC3CCCC3)nc3ccccc3c2=O)CC1 | -77 |
